Compound activity as filed in PubChem BioAssay.
Hits are enriched below; roughly 2.2% of the tested compounds scored in any of these assays.
M1 PAM: positive allosteric modulators of human M1 muscarinic receptor; 360,000 tested, 0.088% active; CHO-K1 hM1, Fluo-8 calcium fluorescence, ACh EC20; 0% = ACh EC20, 100% = maximal ACh; P11229; activation, % at 3 µM; in the data active = activation above about 19%, passing the limit was not always enough
M4 PAM: CHRM4 positive allosteric modulation; 360,000 tested, 0.4% active; AID 624126; P08173; CHO-K1 hM4/Gqi5, Fluo-8 calcium fluorescence, ACh EC20; 0% = ACh EC20, 100% = maximal ACh; activation, % at 3 µM;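 active = activation above its plate's cutoff, the mean activation of sample wells plus 3 SD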
Target sequence (P08173 whole entry, looked up): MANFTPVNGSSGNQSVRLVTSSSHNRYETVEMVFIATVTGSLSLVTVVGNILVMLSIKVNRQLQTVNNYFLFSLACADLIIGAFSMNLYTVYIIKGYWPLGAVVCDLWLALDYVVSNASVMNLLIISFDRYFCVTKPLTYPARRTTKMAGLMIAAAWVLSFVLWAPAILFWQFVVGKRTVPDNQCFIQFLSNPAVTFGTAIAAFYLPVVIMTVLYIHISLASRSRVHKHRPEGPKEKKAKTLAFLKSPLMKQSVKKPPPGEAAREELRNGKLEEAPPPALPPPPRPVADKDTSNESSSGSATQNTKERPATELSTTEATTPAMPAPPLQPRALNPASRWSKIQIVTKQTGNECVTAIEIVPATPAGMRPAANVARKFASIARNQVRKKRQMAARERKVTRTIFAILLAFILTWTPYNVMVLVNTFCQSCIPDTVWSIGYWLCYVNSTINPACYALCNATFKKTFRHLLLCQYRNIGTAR
M1 ag: human M1 muscarinic receptor agonism; P11229; CHO-K1 hM1, Fluo-8 calcium fluorescence, agonist mode; 0% DMSO, 100% acetylcholine EC100; activation, % at 3 µM; 360,000 tested, 0.33% active; AID 588814;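 active = activation above the run's mean compound activation plus 3 SD, cut at about 16% in these data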;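 note: peak over basal fluorescence ratio within a 140 s kinetic read after compound addition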
M1 antag: antagonists of human M1 muscarinic receptor; CHO-K1 hM1, Fluo-8 calcium fluorescence, ACh EC80 antagonist; inhibition, % at 3 µM; 360,000 tested, 1.3% active; AID 588852;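 active = percent inhibition above its own plate's cutoff, namely the mean of that plate's compound wells plus 3 SD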;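 note: peak over basal fluorescence ratio during 140 s after agonist addition; 0% = ACh EC80 plus DMSO and 100% = DMSO alone without agonist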
M4 antag: antagonists of human muscarinic M4 receptor (CHRM4); 360,000 tested, 0.73% active; inhibition, % at 3 µM; AID 624125; CHO-hM4 cells, ACh EC80, Fluo-8 calcium fluorescence; P08173;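 active = inhibition above its plate's cutoff, the mean inhibition of sample wells plus 3 SD, cut at about 27% in these data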;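 note: 0% = acetylcholine EC80 with DMSO and 100% = DMSO without agonist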
CHRM4 agonist: CHRM4 agonism in calcium assay; P08173; CHO-K1 hM4/Gqi5, Fluo-8 calcium fluorescence; vehicle 0%, full acetylcholine response 100%; 360,000 tested, 0.14% active; activation, % at 3 µM;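 active = activation above the run mean over all test wells plus 3 SD, cut at about 32% in these data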;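 note: peak over basal fluorescence ratio per well then scaled between controls; 0% = DMSO wells and 100% = acetylcholine at EC100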
* hit, by the source's call; ! = not active in a repeat.

SMILES | M1 PAM | M4 PAM | M1 ag | M1 antag | M4 antag | CHRM4 agonist
N#CNC(=Nc1ccc(F)cc1)SCc1ccccc1 | -11.5 | -8.9 | -5.1 | 11.2 | 4.8 | 0.6
CCOC(=O)c1cnn(-c2ccccc2)c1NC(=O)c1ccc(C)cc1 | 5.3 | -0.1 | -5.8 | -4.5 | 13.1 | -0.7
COc1ccc2[nH]c3c(=O)n(N)c(=O)[nH]c3c2c1 | 6.0 | 10.0 | -5.2 | -8.1 | -15.7 | 0.4
COc1ccccc1CN1CCC(n2nccc2NC(=O)CCOc2ccccc2)CC1 | -1.1 | -0.6 | -5.7 | 0.1 | 3.0 | 1.2
O=C(c1cccc(C(F)(F)F)c1)C1CCCN(Cc2ccc(OCCO)cc2)C1 (stereo not given) | -31.8 | -16.4 | -14.1 | 65.7* | 23.6 | 5.0
CC(C)(C)C(=O)NC(=S)NNC(=O)C(c1ccccc1)c1ccccc1 | -23.6 | -43.4 | 114.1* | 90.7* | 75.8* | 154.1*
O=C(CN1C(=O)NC2(CCCC2)C1=O)Nc1ccc(F)cc1 | 8.8 | 37.7* | -3.0 | -13.3 | 41.8* | 1.4
CCOc1ccc(/C=C2\CCC(C3CCCC3)C2=O)cc1 (stereo not given) | 13.7 | -2.9 | -2.4 | -14.9 | -0.9 | 0.2
Cc1ccc(S(=O)(=O)N2CCCCC2)cc1NC(=O)CSc1nnc(C2CC2)n1C | -3.6 | -0.8 | -3.1 | -4.4 | 1.4 | 0.2
O=C(c1ccccc1)N1CCN(C(=O)c2ccc3c(c2)OCCO3)CC1 | 5.3 | -4.9 | -7.6 | -11.8 | 7.0 | 0.3
COc1cc(-c2nc3ccccn3c2/N=C/c2ccccc2)ccc1O | -5.6 | -1.7 | 26.6* | -7.5 | 6.8 | 0.5
CCCCN1C(=O)C(=O)N(CC(=O)Nc2cc(Cl)ccc2OC)C1=O | 27.8* | 23.8* | 0.7 | -19.2 | -16.9 | 3.3
Cc1ccc(-c2c[n+](CC(=O)N3c4ccccc4Sc4ccccc43)c3n2CCC3)cc1 | -25.4 | -16.9 | -7.1 | 99.8* | 99.0* | -0.2
COc1ccc(S(=O)(=O)N2CCCCCC2)cc1C(=O)N(C)Cc1ccc(F)cc1 | 25.1* | 19.7 | -2.3 | -17.5 | -12.9 | 5.4
CN(C)c1ccc(-c2cccc3nccn23)cc1 | 1.4 | -5.1 | -8.1 | -8.7 | 1.0 | 0.8
CCC1(c2ccc(F)cc2)NC(=O)N(CC(=O)Nc2ccc(N3CCCCC3)cc2)C1=O (stereo not given) | 5.2 | -2.9 | 16.8* | 2.6 | 2.2 | 20.6
CCNc1nc(N2CCCC2)nc(N2CCCC2)n1 | -7.4 | -7.7 | -12.5 | 3.8 | 3.8 | 0.3
CC1CCN(S(=O)(=O)c2cccc(C(=O)Oc3ccc([N+](=O)[O-])cc3)c2)CC1 | 6.2 | 30.4* | 3.6 | -9.0 | -11.4 | 2.5
CSc1ccccc1C(=O)C1CCCN(Cc2c(C)n(C)n(-c3ccccc3)c2=O)C1 (stereo not given) | -32.8 | -15.2 | -12.8 | 78.7* | 24.9 | 0.4
COc1ccc(N=C2S/C(=C\c3ccc(N4CCOCC4)o3)C(=O)N2CCc2c[nH]c3ccccc23)cc1 | 5.9 | -13.0 | 2.8 | -2.5 | 44.7* | 8.4
Cc1ccc(C(=O)CSc2nc3c([nH]2)c(=O)n(C)c(=O)n3C)cc1 | 1.7 | 13.5 | -7.6 | -1.4 | -12.3 | 0.3
O=C(Nc1ccc(C(=O)NCCCN2CCN(c3ccc(F)cc3)CC2)cc1)C1=CSCCO1 | -0.6 | 0.7 | 17.0* | -5.7 | 4.9 | 19.2
CCC(C)N(C(=O)COC(=O)CCc1c[nH]c2ccccc12)C1CCS(=O)(=O)C1 (stereo not given) | 6.4 | 5.9 | -2.9 | -9.1 | -10.3 | 4.1
c1ccc(SCc2nc3ccccc3[nH]2)cc1 | 2.3 | 14.1 | -1.4 | -11.1 | -18.8 | 2.7
COC(=O)C(Cc1ccccc1)NC(=O)CCC(=O)NC(C)CCc1ccccc1 (stereo not given) | 4.5 | 1.4 | -3.4 | -12.8 | -6.6 | 2.4
SMILES | M1 PAM | M4 PAM | M1 ag | M1 antag | M4 antag | CHRM4 agonist
CC(C)c1cccc(C(C)C)c1OCCCCN1CCCC1 | -27.5 | -13.5 | -8.4 | 33.2* | 13.1 | 3.5
CC(C)NS(=O)(=O)c1cccc2nsnc12 | 16.4 | 27.4* | 11.8 | -26.7 | 11.4 | 2.3
O=C(/C=C/c1ccc(F)cc1)NC(=S)NNC(=O)c1cnccn1 | 12.0 | 12.8 | -0.5 | -14.2 | 30.0* | 0.6
C[N+]1(CC(=O)Nc2ccc(F)cc2)CCN(C(=O)c2ccco2)CC1 | -20.1 | -2.6 | -7.8 | 56.2* | 1.9 | 0.3
O=C(CCN1C(=O)c2ccccc2C1=O)N(CCO)Cc1ccccc1 | -27.4 | 2.0 | -0.7 | 101.5* | -3.1 | 1.3
COc1cc(C=NN2CCCCC2)cc(OC)c1OC | -8.1 | 0.9 | 24.9* | 5.4 | -11.2 | 0.2
COc1ccc2c(c1)C=C([C@@H]1C[C@H]3CN(c4ccccc4)C(=O)[C@]34CCCN14)CO2 | -34.0 | -16.7 | -13.0 | 57.6* | -2.6 | 1.8
CCOC(=O)Nc1cccc(OCC(=O)Nc2ccccc2OCC)c1 | -2.9 | -3.4 | -5.3 | -7.5 | 2.0 | 3.0
O=C(Nc1nccs1)Oc1ccccc1 | 6.9 | 28.3* | -3.8 | -8.5 | -13.6 | 1.4
C=C1c2ccccc2O[C@H](C(=O)OCC)[C@@H]1C1CCCCC1 | 7.3 | 9.3 | -2.6 | -17.5 | -18.0 | -0.5
CC12COC3(C(=O)NCCc4ccccc4)CC1CCC32C (stereo not given) | 7.1 | -5.1 | -5.6 | -3.2 | 0.5 | -0.1
O=C1OC(N2C(=O)CC[C@H]2C(=O)NCC2CCCO2)c2ccccc21 (stereo not given in full) | 1.9 | 5.5 | -4.5 | 102.5* | -4.5 | 0.2
CCC(=O)OC1(C)C(=O)C2=COC(c3ccc(OC)cc3)=CC2=C(Br)C1=O (stereo not given) | -0.1 | 1.2 | -3.1 | -1.9 | -0.9 | 9.6
Fc1ccc2[nH]c3c(N4CCc5ccccc5C4)ncnc3c2c1 | -15.3 | -15.6 | 2.1 | 41.0* | 22.9 | 17.6
COc1cc(C(=O)NCC(c2ccccc2)N(C)C)ccc1OCC(=O)N1CCOCC1 (stereo not given) | 9.7 | 5.5 | -3.4 | -5.9 | -5.2 | 1.3
Nc1nc(NCC2CCCO2)nc(Nc2cccc(Cl)c2)c1[N+](=O)[O-] (stereo not given) | 10.1 | 5.1 | 2.0 | -14.2 | 1.2 | 1.4
CC1(C)CC(NC(=O)c2ccc(-c3ccc([N+](=O)[O-])cc3)o2)CC(C)(C)N1 | 12.0 | 19.9* | -3.3 | -8.8 | 3.3 | -0.1
CCN1CCN(c2ncnc3scc(-c4ccc(C)c(C)c4)c23)CC1 | -31.8 | -16.2 | -11.4 | 84.6* | 26.6* | 1.1
CCN(CC)C(=O)Oc1ccccc1NC(C)=O | 7.3 | 2.5 | -4.9 | -11.9 | 0.6 | 0.2
